# Reference: PubChem BioAssay (Tox21)
# Results filed as inconclusive are left out. Entries that show only a call come without a potency. Activity calls are given as the source filed them. Unless noted, the call rests on the fitted dose curve; in most records, active means well fitted curve in the direction sought with a large enough effect in the repeat runs; inconclusive means weak or mixed curves; inactive means no such curve, though single readings can be large; an effect the other way counts as inactive or inconclusive.
# Tests used:
# [1] = qHTS assay to identify small molecule antagonists of the retinoid acid receptor (RAR) signaling pathway - cell viability counter screen (AID 1159551); further: nearly all actives have a fitted effect of over 35% in size; further: potency means the concentration at half of the fitted maximal effect
# Outline: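 Seed C3RL4 cells; next day add compound, then retinol to 1 uM final; incubate 6 h at 37 C; add CellTiter-Glo; read luminescence after 30 min at RT.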
# [2] = qHTS assay to identify small molecule antagonists of the retinoic acid receptor (RAR) signaling pathway (AID 1159552; further: nearly all actives have a fitted effect of over 50% in size)
# Outline: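 Luminescence from a RARE luciferase reporter in C3RL4 cells served as read-out. Cells received compounds together with 1 uM final retinol and incubated 6 hr at 37 C before detection reagent was added for 30 min at room temperature.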
# [3] = qHTS assay to identify small molecule antagonists of the estrogen related receptor (ERR) signaling pathway from Tox21 library - cell viability counter screen (AID 1224834); further: nearly all actives have a fitted effect of over 30% in size; further: potency means the concentration at half of the fitted maximal effect
# Outline: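 CellTiter-Fluor fluorescence measured; ERR cells; 17.5 h compound incubation at 37 C; 30 min reagent step.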
# [4] = qHTS assay to identify small molecule agonists of the retinoic acid receptor (RAR) signaling pathway (AID 1159553)
# Outline: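 Activation of retinol signaling was monitored via a RARE luciferase reporter in C3RL4 cells. After 6 hr compound treatment at 37 C, detection reagent was added for 30 min at room temperature before luminescence reading.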
# [5] = qHTS assay to identify small molecule antagonists of the estrogen related receptor (ERR) signaling pathway (AID 1224819; further: nearly all actives have a fitted effect of over 50% in size; further: potency means the concentration at half of the fitted maximal effect)
# Outline: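 qHTS in ERR cells, 2,000/well, 1536 format. Cpd (DMSO) added after 6 h settle, 18 h 37 C. One-Glo luminescence, 30 min RT.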
# [6] = qHTS assay to identify small molecule agonists of the estrogen related receptor (ERR) signaling pathway (AID 1224820)
# Outline: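 ERR reporter cells (NTP line) plated 2,000/well, incubated 6 h at 37 C/5% CO2, then pinned with compounds in DMSO and held 18 h at 37 C. One-Glo added; luminescence read after 30 min at room temperature.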
# [7] = tested on: estrogen-related receptor alpha (ERRalpha) with PGC-1alpha coactivator, human; test: qHTS assay to identify small molecule antagonists of the estrogen related receptor signaling pathway with the pleiotropic PPARgamma coactivator (PGC) (AID 1224821; calls by dose curve; further: nearly all actives have a fitted effect of over 50% in size; further: potency means the concentration at half of the fitted maximal effect)
# Outline: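 Cells engineered for PGC/ERR signalling (line from NTP) were plated 6 h at 37 C/5% CO2, then exposed to DMSO-dissolved compound for 18 h at 37 C. Luciferase activity was read by One-Glo luminescence after 30 min at room temperature.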
# [8] = qHTS assay to identify small molecule agonists of the estrogen related receptor signaling pathway with the pleiotropic PPARgamma coactivator (PGC) (AID 1224823)
# Outline: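 PGC/ERR reporter cells were seeded, rested 6 h at 37 C/5% CO2, then exposed to compounds in DMSO by pin transfer for 18 h at 37 C. Luciferase activity was read as luminescence after One-Glo reagent and 30 min at room temperature.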
# [9] = qHTS assay to identify small molecule antagonists of the estrogen related receptor (ERR) signaling pathway - cell viability counter screen (AID 1224818);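 further: series mostly up to about 46 µM; viability measured after 17.5 h of compound exposure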
# Outline: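 In the same ERR cell assay, compound-treated wells (17.5 h, 37 C) were multiplexed with a fluorogenic viability reagent, CellTiter-Fluor, read after 30 min to flag cytotoxic substances.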
# [10] = qHTS assay to identify small molecule antagonists of the estrogen related receptor signaling pathway with the pleiotropic PPARgamma coactivator (PGC) cell viability counter screen (AID 1224822; further: series mostly up to about 46 µM)
# Outline: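 Compounds in DMSO, with positive and negative controls, were applied to PGC/ERR cells (2,000/well) and left 17.5 h at 37 C before CellTiter-Fluor detection.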
smiles,measurement,setting,value
CCC(C)(C)CC,Potency,[1],inactive
same,Potency,[2],inactive
same,Potency,[3],inactive
CC(C)C[C@H]1C(=O)N2CCC[C@H]2[C@]2(O)O[C@](NC(=O)[C@@H]3C=C4c5cccc6[nH]c(Br)c(c56)C[C@H]4N(C)C3)(C(C)C)C(=O)N12,Potency,[1],inactive
same,Potency,[4],inactive
same,Potency,[5],16.8 µM (active)
same,outcome,[6],inactive
same,Potency,[7],16.2 µM (active)
same,outcome,[8],inactive
same,Potency,[3],18.4 µM (active)
NC(=O)C(c1ccccc1)(c1ccccc1)[C@@H]1CCN(CCc2ccc3c(c2)CCO3)C1,Potency,[1],inactive
same,Potency,[4],inactive
same,Potency,[3],inactive
CC/C=C\CCOC(=O)CC,Potency,[1],inactive
same,Potency,[3],inactive
CC(C)(C)OCC1CO1 (configuration not stated),Potency,[1],inactive
same,Potency,[4],inactive
same,Potency,[3],inactive
CCOC(=O)c1cccnc1,Potency,[1],inactive
same,Potency,[3],inactive
CCN(CC)c1ccc2c(-c3ccccc3C(=O)O)c3ccc(=[N+](CC)CC)cc-3oc2c1,Potency,[1],19.3 µM (active)
same,Potency,[3],7.7 µM (active)
CC(CSC(=O)c1ccccc1)C(=O)N1C[C@@H](Sc2ccccc2)C[C@H]1C(=O)O (some centres not stated),"activity change, negative = cytotoxicity",[1],-2.34% [at 19 µM] (inactive)
same,"viability change, negative = cytotoxic",[3],7.27% [at 19 µM] (inactive)
CNC(=O)CN(CCN(CCN(CC(=O)[O-])CC(=O)NC)CC(=O)[O-])CC(=O)[O-].O.[Gd+3],Potency,[1],inactive
same,Potency,[4],inactive
same,Potency,[3],inactive
COc1ccnc(CS(=O)c2nc3ccc(OC(F)F)cc3[nH]2)c1OC (configuration not stated),Potency,[1],inactive
same,Potency,[3],inactive
COc1ccc(C(=O)N2CCN(CC(=O)N3CCOCC3)CC2)cc1,Potency,[1],inactive
same,Potency,[3],inactive
Nc1ncn([C@H]2C[C@H](O)[C@@H](CO)O2)c(=O)n1,Potency,[1],inactive
same,Potency,[3],inactive
CC[N+]1(CC)CCC(=C(c2ccccc2)c2ccccc2)C1C (configuration not stated),Potency,[1],inactive
same,Potency,[3],inactive
c1ccc(C(O[C@H]2CCCN(CCc3ccc4c(c3)OCO4)C2)c2ccccc2)cc1,Potency,[1],inactive
same,Potency,[3],inactive
CCCCO,Potency,[1],inactive
same,Potency,[3],inactive
C/C=C/C=C/CO,Potency,[1],inactive
same,Potency,[3],inactive
CCCCCCCC#N,Potency,[1],inactive
same,Potency,[3],inactive
CC[N+](C)(CC)CCOC(=O)C(O)(c1ccccc1)C1CCCCC1 (configuration not stated),Potency,[1],inactive
same,Potency,[3],inactive
CCCn1cnc2c1c(=O)n(CCCCC(C)=O)c(=O)n2C,Potency,[1],inactive
same,outcome,[9],inactive
same,Potency,[5],inactive
same,outcome,[6],inactive
same,Potency,[7],inactive
same,outcome,[10],inactive
same,outcome,[8],inactive
same,Potency,[3],inactive
CC(=O)[O][Al][O]C(C)=O,Potency,[1],inactive
same,Potency,[3],inactive
CCCC(=O)Nc1ccc(O)c(C(C)=O)c1,Potency,[1],inactive
same,Potency,[3],inactive
CNCCCN1c2ccccc2CCc2ccccc21,Potency,[1],inactive
same,outcome,[9],inactive
CN1Cc2cc(C(=O)N3CCC(C4CCNCC4)CC3)ccc2NC(CC(=O)O)C1=O (configuration not stated),Potency,[1],inactive
same,Potency,[3],inactive
COS(=O)(=O)C(F)(F)F,Potency,[1],inactive
same,Potency,[3],inactive
CCC(CC)Nc1ccc(C)c(C)c1,Potency,[1],inactive
same,Potency,[3],inactive
O=C(NCCO[N+](=O)[O-])c1cccnc1,Potency,[1],inactive
same,Potency,[3],inactive
CN(C)CCN(Cc1ccccc1)c1ccccn1,Potency,[1],inactive
same,Potency,[3],inactive
O[C@@H](COc1cccc2ncccc12)CN1CCN(C2c3ccccc3[C@@H]3[C@H](c4ccccc42)C3(F)F)CC1 (some centres not stated),Potency,[1],inactive
same,Potency,[3],9.44 µM (active)
CCCCC(CC)COC(=O)CCCCCCCCC(=O)OCC(CC)CCCC (configuration not stated),Potency,[1],inactive
same,Potency,[3],inactive
CCCCCCCN,Potency,[1],inactive
same,Potency,[3],inactive
CC(=O)c1ccc2c(c1)N(CCCN(C)C)c1ccccc1S2,Potency,[1],inactive
same,outcome,[9],inactive
same,outcome,[10],inactive
CCCNCC(O)COc1ccccc1C(=O)CCc1ccccc1 (configuration not stated),Potency,[1],inactive
same,outcome,[9],inactive
same,outcome,[10],inactive
CC(=O)c1ccc2c(c1)N(CCCN1CCC(CCO)CC1)c1ccccc1S2,Potency,[1],inactive
same,Potency,[3],23.7 µM (active)
NCC(=O)CCC(=O)O,Potency,[1],inactive
same,Potency,[3],inactive
O=[N+]([O-])c1ccc(NCCO)c(OCCO)c1,Potency,[1],inactive
same,Potency,[3],30.7 µM (active)
O=[N+]([O-])c1cccc(S(=O)(=O)O)c1,Potency,[1],inactive
same,Potency,[4],inactive
same,Potency,[3],43.9 µM (active)
S=C([S-])NCCNC(=S)[S-].[Mn+2],Potency,[1],inactive
same,Potency,[3],inactive
CCOC(=O)C(O)c1ccccc1 (configuration not stated),Potency,[2],inactive
same,Potency,[4],inactive
same,Potency,[3],inactive
CCN(CC)CCNC(=O)c1cc(Br)c(N)cc1OC,Potency,[1],inactive
same,Potency,[3],inactive
O=C1CCCCCCCCCCCC(=O)OCCO1,Potency,[1],inactive
same,Potency,[3],inactive
Nc1cccc(S(=O)(=O)c2cccc(N)c2)c1,Potency,[1],inactive
same,Potency,[3],inactive
C=CCOC(=O)CCC1CCCCC1,Potency,[1],inactive
same,Potency,[3],inactive
c1cc(CCCc2ccncc2)ccn1,Potency,[1],inactive
same,Potency,[3],inactive
CCCCCCCCCOS(=O)(=O)O,Potency,[1],inactive
same,Potency,[3],inactive
